Results published in the supplement of paper PMC6992640.
± gives the standard deviation of the averaged measurements.
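Also: PDX cells carrying CMV promoter-driven luciferase, viability read as total photon flux per second by IVIS imaging following D-luciferin, vehicle control 0.1% DMSO.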

What follows are compounds tested on HCI01 (cells of a triple-negative basal-like breast cancer xenograft) (assay: cell viability (% of vehicle); higher = less cytotoxic). Details: 10 µM; 72 h.
In the case of `C#CC1(O)CCC2C3CCc4cc(OC)ccc4C3CCC21C` (centres undefined) [Mestranol], the cell viability is reported as 131 ± 12.
In the case of `C=CCNC1=C2CC(C)CC(OC)C(O)C(C)C=C(C)C(OC(N)=O)C(OC)C=CC=C(C)C(=O)NC(=CC1=O)C2=O` (centres undefined), the cell viability is reported as 105 ± 37.
Work on `CCCN(CCC)S(=O)(=O)c1ccc(C(=O)O)cc1` [Probenecid] yielded a cell viability of 102 ± 37.
`Cc1onc(-c2ccccc2)c1C(=O)NC1C(=O)N2C1SC(C)(C)C2C(=O)[O-].O.[Na+]` (centres undefined) [Oxacillin sodium monohydrate] was tested, and the cell viability was 114 ± 12.
Compound `NS(=O)(=O)c1cc2c(cc1Cl)NCNS2(=O)=O` [Hydrochlorothiazide] has a cell viability of 95 ± 30.
For `NCCc1cnc[nH]1.O=P(O)(O)O.O=P(O)(O)O` [Histamine Phosphate], the cell viability was 117 ± 18.
For `NCC(O)c1ccc(O)c(O)c1.O.O=C(O)C(O)C(O)C(=O)O` (centres undefined) [Noradrenaline bitartrate monohydrate], the cell viability was 86.8 ± 21.
Compound `CCC1C(=O)N(C)c2cnc(Nc3ccc(C(=O)NC4CCC(N5CCN(CC6CC6)CC5)CC4)cc3OC)nc2N1C(C)C` (centres undefined) [BI6727 (Volasertib)] has a cell viability of 82.6 ± 50.
`CCC1OC(=O)C(C)C(OC2CC(C)(OC)C(O)C(C)O2)C(C)C(OC2OC(C)CC(N(C)C)C2O)C(C)(O)CC(C)CN(C)C(C)C(O)C1(C)O` (centres undefined) [Azithromycin] showed a cell viability of 145 ± 30.
With `CC(C)Cn1cnc2c(N)nc3ccccc3c21` [Imiquimod] the cell viability was 92.9 ± 12.

Each compound was assayed on HCI03 (cells of an ER-positive luminal breast cancer xenograft) in the same assay as above. Details: 10 µM; 72 h.
For `CC12CCC3c4ccc(O)cc4CCC3C1CCC2=O` (centres undefined) [Estrone], the cell viability was 112.
In the case of `CO[C@@]1(NC(=O)[C@H](C(=O)[O-])c2ccc(O)cc2)C(=O)N2C(C(=O)[O-])=C(CSc3nnnn3C)CO[C@@H]21.[Na+].[Na+]` [Moxalactam (sodium salt)], the cell viability is reported as 120.
For `CC(C)c1cc(C(=O)N2Cc3ccc(CN4CCN(C)CC4)cc3C2)c(O)cc1O`, the cell viability was 43.7.
In the case of `Cl.O=C1NCC2(CCN(CCc3ccccc3)CC2)O1` [Fenspiride HCl], the cell viability is reported as 126.
`C#C[C@]1(O)CC[C@H]2[C@@H]3CCC4=CC(=O)CC[C@@H]4[C@H]3C(=C)C[C@@]21CC` [Etonogestrel] gave a cell viability of 135.
`Cc1cc(Nc2cc(CN3CCOCC3)c3nc(C)c(Cc4ccc(Cl)cc4F)n3n2)n[nH]1` showed a cell viability of 116.
Work on `CCCC1O[C@@H]2C[C@H]3[C@@H]4CCC5=CC(=O)C=C[C@]5(C)[C@H]4[C@@H](O)C[C@]3(C)[C@]2(C(=O)CO)O1` (some centres undefined) [Budesonide] yielded a cell viability of 102.
Compound `CC(C)(C#N)c1cc(Cn2cncn2)cc(C(C)(C)C#N)c1` [Anastrozole] has a cell viability of 149.
`O=C(Nc1cccc2c(=O)cc(-c3nn[nH]n3)oc12)c1ccc(OCCCCc2ccccc2)cc1` [Pranlukast] showed a cell viability of 97.5.
`CO[C@H]1C(=O)[C@]2(C)[C@@H](OC)C[C@H]3OC[C@@]3(OC(C)=O)[C@H]2[C@H](OC(=O)c2ccccc2)[C@]2(O)C[C@H](OC(=O)[C@H](O)[C@@H](NC(=O)OC(C)(C)C)c3ccccc3)C(C)=C1C2(C)C` [Cabazitaxel] was tested, and the cell viability was 113.
In the case of `COc1ccccc1OCC(O)CO` (centres undefined) [Guaifensin], the cell viability is reported as 131.
In the case of `O=C(Nc1c(Cl)cncc1Cl)c1ccc(OC(F)F)c(OCC2CC2)c1` [Roflumilast], the cell viability is reported as 145.
Work on `CCCCCC(O)C=CC1C(O)CC(=O)C1CCCCCCC(=O)O` (centres undefined) [Alprostadil] yielded a cell viability of 124.
In the case of `C#CC1(O)CCC2C3CCC4=CC(=O)CCC4C3CCC21C` (centres undefined) [Norethindrone], the cell viability is reported as 134.
With `CCCc1nc(C(C)(C)O)c(C(=O)O)n1Cc1ccc(-c2ccccc2-c2nn[nH]n2)cc1` [Olmesartan] the cell viability was 121.
`CC12CCC3c4ccc(O)cc4CCC3C1CCC2O` (centres undefined) [Estradiol] was tested, and the cell viability was 111.
Compound `N=C(N)NCCCC[C@@H]1NC(=O)CCSSC[C@@H](C(N)=O)NC(=O)[C@@H]2CCCN2C(=O)[C@H](Cc2c[nH]c3ccccc23)NC(=O)[C@H](CC(=O)O)NC(=O)CNC1=O` [Eptifibatide] has a cell viability of 148.
`C#CC1(O)CCC2C3CCC4=CC(=O)CCC4C3CCC21CC` (centres undefined) [Levonorgestrel] was tested, and the cell viability was 127.
`CCC(=O)OCC(=O)C1(OC(=O)CC)C(C)CC2C3CCC4=CC(=O)C=CC4(C)C3(Cl)C(O)CC21C` (centres undefined) [Beclomethasone dipropionate] gave a cell viability of 182.
In the case of `C[C@@H]1C[C@H]2[C@H]3CCC4=CC(=O)C=C[C@]4(C)[C@@]3(F)[C@@H](O)C[C@]2(C)[C@@]1(O)C(=O)CO` [Dexamethasone (DHAP)], the cell viability is reported as 138.
`CCC(=O)OC1(C(=O)CCl)C(C)CC2C3CCC4=CC(=O)C=CC4(C)C3(F)C(O)CC21C` (centres undefined) [Clobetasol propionate] gave a cell viability of 125.
In the case of `O=C(NS(=O)(=O)c1ccc(Br)s1)c1ccc(Cl)cc1Cl` [Tasisulam], the cell viability is reported as 126.
`Nc1nnc(-c2cccc(Cl)c2Cl)c(N)n1` [Lamotrigine] was tested, and the cell viability was 155.
Compound `Cl.O=C(CCCN1CCC(O)(c2ccc(Cl)cc2)CC1)c1ccc(F)cc1` [Haloperidol hydrochloride] has a cell viability of 99.6.
`CC(=O)OC1(C(C)=O)CCC2C3C=C(C)C4=CC(=O)CCC4(C)C3CCC21C` (centres undefined) [Megestrol Acetate] was tested, and the cell viability was 121.
`O=c1c(O)c(-c2ccc(O)c(O)c2)oc2cc(O)cc(O)c12` [Quercetin] gave a cell viability of 123.
With `O=NN(CCCl)C(=O)NCCCl` [Carmustine] the cell viability was 166.
With `O=C(CCCN1CCN(c2ccccn2)CC1)c1ccc(F)cc1` [Azaperone] the cell viability was 114.
Compound `CC(NCCc1ccc(O)cc1)C(O)c1ccc(O)cc1.Cl` (centres undefined) [Ritodrine HCl] has a cell viability of 116.
Work on `C#CC1(O)CCC2C3CCc4cc(OC)ccc4C3CCC21C` (centres undefined) [Mestranol] yielded a cell viability of 136.
Work on `C=CCNC1=C2CC(C)CC(OC)C(O)C(C)C=C(C)C(OC(N)=O)C(OC)C=CC=C(C)C(=O)NC(=CC1=O)C2=O` (centres undefined) yielded a cell viability of 57.1.
Work on `CCCN(CCC)S(=O)(=O)c1ccc(C(=O)O)cc1` [Probenecid] yielded a cell viability of 142.
For `Cc1onc(-c2ccccc2)c1C(=O)NC1C(=O)N2C1SC(C)(C)C2C(=O)[O-].O.[Na+]` (centres undefined) [Oxacillin sodium monohydrate], the cell viability was 150.
For `NS(=O)(=O)c1cc2c(cc1Cl)NCNS2(=O)=O` [Hydrochlorothiazide], the cell viability was 106.
`NCCc1cnc[nH]1.O=P(O)(O)O.O=P(O)(O)O` [Histamine Phosphate] showed a cell viability of 117.
For `NCC(O)c1ccc(O)c(O)c1.O.O=C(O)C(O)C(O)C(=O)O` (centres undefined) [Noradrenaline bitartrate monohydrate], the cell viability was 152.
`CCC1C(=O)N(C)c2cnc(Nc3ccc(C(=O)NC4CCC(N5CCN(CC6CC6)CC5)CC4)cc3OC)nc2N1C(C)C` (centres undefined) [BI6727 (Volasertib)] was tested, and the cell viability was 85.1.
`CCC1OC(=O)C(C)C(OC2CC(C)(OC)C(O)C(C)O2)C(C)C(OC2OC(C)CC(N(C)C)C2O)C(C)(O)CC(C)CN(C)C(C)C(O)C1(C)O` (centres undefined) [Azithromycin] showed a cell viability of 137.
For `CC(C)Cn1cnc2c(N)nc3ccccc3c21` [Imiquimod], the cell viability was 109.
